Experimental data: PubChem BioAssay AID504339 (National Center for Advancing Translational Sciences (NCATS), 2011)
Among all 390,000 compounds or so, about 17,000 (4.4%) were called active. About 8% were inconclusive and are not listed. Calls come from the whole dose curve; as a rule, active = well fitted inhibition curve with a large enough effect; inconclusive = small, poorly fitted or top-dose-only effect; inactive = no such curve, though single readings can be large or run the other way. The list comes from a sample in which actives are over-represented; it also holds similar structures and randomly drawn compounds.

Molecular target: Lysine-specific demethylase 4A (Homo sapiens) (UniProt O75164)
Sequence (O75164 whole entry, looked up, the tested form may be a part): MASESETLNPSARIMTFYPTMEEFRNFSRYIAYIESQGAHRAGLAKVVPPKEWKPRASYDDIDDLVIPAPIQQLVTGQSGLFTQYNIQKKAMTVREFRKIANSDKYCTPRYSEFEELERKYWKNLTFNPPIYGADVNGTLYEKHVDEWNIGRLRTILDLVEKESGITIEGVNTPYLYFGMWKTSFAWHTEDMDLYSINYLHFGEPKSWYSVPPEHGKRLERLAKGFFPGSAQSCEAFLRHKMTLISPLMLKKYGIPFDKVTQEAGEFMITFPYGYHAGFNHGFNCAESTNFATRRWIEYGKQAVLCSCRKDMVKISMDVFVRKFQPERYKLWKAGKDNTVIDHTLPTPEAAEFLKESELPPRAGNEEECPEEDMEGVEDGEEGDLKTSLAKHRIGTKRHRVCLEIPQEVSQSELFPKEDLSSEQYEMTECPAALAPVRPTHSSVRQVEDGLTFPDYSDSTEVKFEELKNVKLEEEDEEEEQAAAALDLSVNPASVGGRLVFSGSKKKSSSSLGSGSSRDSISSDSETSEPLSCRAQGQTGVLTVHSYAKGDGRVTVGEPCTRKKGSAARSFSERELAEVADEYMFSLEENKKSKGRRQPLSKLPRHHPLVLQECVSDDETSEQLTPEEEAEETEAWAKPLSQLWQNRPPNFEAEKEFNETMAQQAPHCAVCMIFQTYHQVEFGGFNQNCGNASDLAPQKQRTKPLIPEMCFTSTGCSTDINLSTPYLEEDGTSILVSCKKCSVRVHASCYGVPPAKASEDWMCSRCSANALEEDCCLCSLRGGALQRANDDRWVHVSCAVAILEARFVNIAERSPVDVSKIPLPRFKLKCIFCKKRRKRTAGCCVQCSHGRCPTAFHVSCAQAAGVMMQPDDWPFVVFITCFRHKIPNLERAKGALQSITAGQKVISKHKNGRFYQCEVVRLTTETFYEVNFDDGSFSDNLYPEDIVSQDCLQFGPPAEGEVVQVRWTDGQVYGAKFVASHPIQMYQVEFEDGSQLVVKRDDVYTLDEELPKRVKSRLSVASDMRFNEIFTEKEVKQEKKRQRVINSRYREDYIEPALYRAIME
Experiment: qHTS Assay for Inhibitors of JMJD2A-Tudor Domain; note: nearly all actives have a fitted effect of over 50% in size
Details: AlphaScreen JMJD2A-Tudor / H3K4me3 peptide binding; series mostly up to 114 µM; activity change, negative = inhibition: at the top concentration
% is set by controls: 0 for no effect and ±100 for the full control effect; potency is the fitted concentration of half-maximal effect.

Activity change, negative = inhibition, inactive:
Cc1cccc(NC(=O)Cn2c(C(F)(F)F)nc3ccccc32)c1C -12.8%, Cc1ccc2[nH]c(C)c(CCNC(=O)NC3CCCCC3)c2c1 -4.56%, O=C(NC1CCN(Cc2ccccc2)CC1)c1ccc(Cn2c(=O)c3ccccc3n(Cc3cccc(F)c3)c2=O)cc1 -18.1%, CCOc1ccc(-n2nc3ccc(NC(=O)c4ccc(OC)c(Cl)c4)cc3n2)cc1 -16.8%, Cc1ccc2oc3c(c(=O)c2c1)C(c1ccc(O)cc1)N(Cc1ccc2c(c1)OCO2)C3=O (stereo unspecified) -6.53%, CC(C)S(=O)(=O)c1oc(-c2ccc(F)cc2)nc1S(=O)(=O)c1ccc(F)cc1 -11.1%, COc1ccc(N2C(=O)CSC23C(=O)N(Cc2cccc(F)c2)c2ccccc23)cc1Cl (stereo unspecified) -12.4%, Cc1ccc(-c2cnc(C3CC3)o2)cc1S(=O)(=O)Nc1cccc(C)c1C -26.8%, COc1cc(N2C(=O)CSC2=S)cc(OC)c1OC -5.37%, CCc1ccc(NC(=O)CCS(=O)(=O)c2cc3c(cc2Cl)NC(=O)CO3)cc1 -16.8%, COc1ccccc1-c1cc(C(F)(F)F)nc(S(=O)(=O)CCCC(=O)Nc2ccc(F)cc2F)n1 -6.48%, CCc1ccc(NS(=O)(=O)c2ccc3[nH]cc(C(=O)NCCc4cccc(C)c4)c(=O)c3c2)cc1 -5.77%, CCCSc1nc2sc3c(c2c(=O)n1-c1cccc(Br)c1)CC(C)(C)OC3 -6.23%, Cc1ccc2nc(COc3cccc(NC(=O)c4cccc(Cl)c4)c3)cc(=O)n2c1 -13.3%, CC(CN1CCOCC1)c1ccccc1 (stereo unspecified) -4.19%, CC(=O)c1sc(N2C(=O)c3oc4ccccc4c(=O)c3C2c2ccc(C)cc2)nc1C (stereo unspecified) -1.37%, CC1CC(C)CN(c2oc(-c3ccc(OCc4ccc(Cl)cc4)cc3)nc2C#N)C1 (stereo unspecified) -19.2% [at 57.1 µM], Cc1ccc(-c2ccc(CCC(=O)O)n2-c2ccc(C(N)=O)cc2)cc1 -22.9%, O=C(c1ccc(S(=O)(=O)N2CCCC2)cc1)N1CCN(c2ccccc2F)CC1 0%, CC1CCCN(Cc2c(O)ccc3c(=O)c(Oc4ccc(C(C)(C)C)cc4)c(C(F)(F)F)oc23)C1 (stereo unspecified) -1.38%, CCc1cc2c(cc3c(=O)n(CC(=O)NCc4cccc(Cl)c4)nc(CC)n32)s1 -15.3%, NNC(=O)CSc1nnc(-c2ccccc2)n1-c1ccccc1 -15.9%, O=C(c1ccc2c(c1)N(Cc1ccc(Cl)cc1)C(=O)c1ccccc1S2(=O)=O)N1CCCCC1 -14.8%, CC(C)(C)OC(=O)N1CCC(c2c(C(=O)NCc3ccccn3)cnn2-c2ccc(F)cc2)CC1 -5.83%, CCc1cc2c(cc3c(=O)n(CC(=O)N4CCN(c5cc(Cl)ccc5C)CC4)ncn32)s1 4.73%, Cc1cc(OCC(=O)NCC2(N(C)C)CCCCC2)cc(C)c1Cl -11.6%, Cc1ccc(C(=O)NC2CCN(C#N)CC2)cc1 -11.6%, CC1(C)CC(=O)C=C(N2CCOCC2)C1 8.3%, CCCCN=C1N/C(=C\c2ccco2)C(=O)N1c1ccccc1 -29.4%, COc1ccc(NC(=O)c2cc3cc(C)ccc3n2C)cc1 -2.32%, Cc1cccc(N=Nc2c(O)[nH]c3ccc(F)cc23)c1 -18.8%, COc1cc(/C=N/O)cc(Br)c1OCc1cccc(Cl)c1 45.4%, COc1cc(/C=C/C(=O)OCC(=O)NC(=O)NCc2ccccc2)ccc1OCC#N -14.3%, Cc1ccc(/C=N/NC(=O)C2=NNC(c3ccccc3)(c3ccccc3)C2)c(O)c1 -7.05%, CCc1ccccc1N1C(=O)CN(S(=O)(=O)CC)CC1(C)C(=O)NC1CCCCC1 (stereo unspecified) -4.62%, COc1ccc(CCNC(=O)c2cc(=O)c3c(C)cc(C)cc3o2)cc1OC -22.9%, O=C(CN1CCOCC1)Nc1cccc([N+](=O)[O-])c1 -4.93%, COc1ccc(-c2nn(-c3ccccc3)cc2CN2CCCO2)c(F)c1 -26%, Cn1c(=O)c(=O)n(C)c2cc(NC(=O)c3ccccc3Br)ccc21 -0.685%, CCCOc1ccc(NC(=O)CC2C(=O)N(c3ccccc3)C(=O)N2Cc2ccco2)cc1 (stereo unspecified) -19.7%, CCOc1ccccc1N(C)C(=O)c1cc2c(s1)-c1ccccc1OC2 5.82%, CCN(CC(=O)NC1CCS(=O)(=O)C1)c1nc(-c2cccnc2)nc2ccccc12 (stereo unspecified) -15%, Cc1ccc(CSc2nc3ccsc3c(=O)n2CCC(C)C)cc1 49%, COc1ccc(NC(=O)CN2CCCN(Cc3ccccc3)S2(=O)=O)cc1 -17.2%, COc1ccc(NC(=O)NCc2ccc3c(c2)OCO3)c(OC)c1 -0.641%, CCCS(=O)(=O)N1CCC(n2c(C(F)(F)F)nc3cccnc32)CC1 -16.9%, COc1ccccc1NC(=O)Nc1nnc(Cc2ccc(F)cc2)s1 -2.33%, COc1ccc(NC(=O)N2CCCn3nc(C)cc32)cc1OC -11%, Cc1ccc(NC(=O)CSc2nc3c([nH]c4ccccc43)c(=O)n2-c2ccccc2)c(C)c1 -9.03%, COc1ccc(C2C(C#N)=C(N)Oc3cc(N)ccc32)cc1OC (stereo unspecified) -20.1%, COc1ccc(Cc2nnc(SC)[nH]c2=O)cc1 -2.11%, CCc1cccc(CC)c1NC(=O)Cn1c(=O)c(-c2cc(C)ccc2NC(C)=O)nc2ccccc21 -16.2%, COC(=O)C1=C(C)N(c2ccc(C)cc2)/C(=C/c2ccc(O)cc2)C1=O -17.2%, Cc1ccc(CNC(=O)CCC(=O)N2Cc3ccccc3Oc3ncccc32)cc1 -18.4%, COC(=O)c1sccc1S(=O)(=O)N(CC(=O)Nc1ccc(C)c(F)c1)c1ccc(C)c(C)c1 -22.7%, Cc1ccc(Cl)cc1N1CCN(S(=O)(=O)c2cc3[nH]c(=O)c(=O)[nH]c3cc2C)CC1 -28.7%, O=C(CCS(=O)(=O)c1cc(Br)cc2c1N(C(=O)C1CC1)CC2)Nc1ccc(Br)cc1F -8.22%, Cc1ccc(C(=O)Nc2ccccc2F)cc1S(=O)(=O)N1CCOCC1 2.94%, Cc1ccc2cc(CCNC(=O)c3c(-c4ccccc4Cl)noc3C)c(=O)[nH]c2c1 -5.52%, CCNS(=O)(=O)c1cc(-c2nnc(Nc3cccc(C(F)(F)F)c3)c3ccccc23)ccc1C -15.9%, COC(=O)c1ccc(COc2ccc(/C=N/NC(=O)C(=O)Nc3ccc(OC)cc3)cc2OC)o1 10%, O=C(C1COc2ccccc2O1)N(Cc1cccnc1)c1nc2c(F)cc(F)cc2s1 (stereo unspecified) -9.74%, O=C(NCc1nnc(C(=O)Nc2ccc(C(F)(F)F)cc2Cl)o1)c1ccccc1 -20.5%, COC(=O)COc1ccc2c(c1C)O/C(=C\c1ccco1)C2=O -23.9%, Cc1ccc(OCC(=O)OCc2cc(=O)n3nc(C4CC4)sc3n2)cc1 -10.7%, COc1cccc2cc(-c3cc(=O)oc4cc(C)c(O)cc34)oc12 -21.7%, COc1ccc(OCC(=O)Nc2cccc(C(=O)OCc3cc(=O)n4nc(C)sc4n3)c2)cc1 -23.8%, COc1ccc(CNC(=O)CN(Cc2ccc(Cl)cc2)S(C)(=O)=O)cc1 -6.03% [at 57.1 µM], COc1ccc(NC(=O)CSc2nc3ccccc3n2CC(=O)N2CCCCC2C)cc1 (stereo unspecified) -25.8%, COCCCNC(=O)c1ccc2c(c1)ncn2-c1ccccc1OC 14.4%, Cc1ccc(S(=O)(=O)N2CCC(C(=O)N3CCCCCCC3)CC2)cc1 -7.56%, C=CCOc1cccc(CNCc2cccnc2)c1 -16.4%, O=C(c1cc(-c2ccc(Cl)cc2)on1)N1CCN(c2ccccc2)CC1 -7.59%, COc1cc2[nH]c(=O)n(Cc3ccc(C(=O)NCc4ccc(C)cc4)cc3)c(=O)c2cc1OC -8.53%, O=C(CC(=O)N/N=C\c1ccc(F)cc1)NCCc1ccccc1 4.75%, COC(=O)C1=C(C)NC2=C(C(=O)c3ccccc32)C1c1ccc(-c2ccc(C(=O)O)cc2)o1 (stereo unspecified) -17.6% [at 11.4 µM]

Potency, inactive:
COC(=O)c1ccc(C2C(C(=O)Nc3ccccc3)=C(C)Nc3nc4ccccc4n32)cc1 (stereo unspecified)

Potency, active:
COC(=O)CN1C(=O)C(O)=C(C(C)=O)C1c1ccc([N+](=O)[O-])cc1 (stereo unspecified) 31.6 µM, CCCCC1(C(=O)OCC)NC(c2ccc(O)cc2)C2C(=O)N(c3ccccc3)C(=O)C21 (stereo unspecified) 28.2 µM, Cc1cc(N2C(=O)C(O)=C(C(=O)c3ccc(C)o3)C2c2ccc(OCc3ccccc3)cc2)no1 (stereo unspecified) 44.7 µM, CCCCCCSc1ccc([C@@H]2[C@@H]3C(=O)N(CC)C(=O)[C@@H]3[C@]3(C(=O)OC)CCCCN23)cc1OC 56.2 µM, O=c1[nH]n2c(=O)c3c([nH]c2c1N=Nc1ccccc1)CCC3 50.1 µM, S=c1[nH]nc(-c2ccco2)n1/N=C/c1ccccc1 3.55 µM, CC1=NOC(=O)/C1=C\c1ccccc1 25.1 µM, CCn1c(-c2ccncc2)n[nH]c1=S 10 µM, CC(Sc1nnnn1C1CCCCC1)C(=O)O (stereo unspecified) 11.2 µM, CSc1nc(C)cc(SC(C(C)=O)C(=O)Nc2ccccc2)n1 (stereo unspecified) 56.2 µM, O=C(O)c1cccnc1Sc1ncnc2sc3c(c12)CCC3 31.6 µM, Cc1ccc(/C=C/C(=O)Nc2ccc([N+](=O)[O-])c(NC(=O)/C=C/c3ccc(C)o3)c2)o1 79.4 µM, COC(=O)c1ccc(NCc2cc(O)ccc2O)cc1 5.62 µM, O=C(CN1C(=O)C2C3C=CC(C3)C2C1=O)Nc1nc(-c2ccccn2)cs1 (stereo unspecified) 50.1 µM, Cn1c(SCc2c(F)cccc2Cl)nnc1-c1cnccn1 79.4 µM, CCOC(=O)c1c(C)oc2nc(C)nc(N3CCN(c4ccc(OC)cc4)CC3)c12 39.8 µM, Oc1c(CN2CCOCC2)ccc(CN2CCOCC2)c1O 3.55 µM, CCOC(=O)c1c(NC(=O)CSc2nnc(Cc3csc(N)n3)n2C)sc(C)c1C 39.8 µM, O=C1c2ccccc2C2=Nc3ccccc3SC(c3ccccc3F)C12 (stereo unspecified) 14.1 µM
